# Rows were chosen to be rich in hits. Some 4% of all compounds tested hit in one or more screens of this group.
# Rv3671c inh: Rv3671c serine protease inhibitors, primary screen, biochemical, fluorescence polarization, M. tuberculosis H37Rv | AID 2606, 2010 | 0.048% of 320,000 active | inhibition, % at 5.96 µM | P9WHR9; in the data active = inhibition above about 38%;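 also: extracellular domain of Rv3671c used as enzyme; 0% = enzyme with DMSO and 100% = no enzyme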
# UGM FP inh: M. tuberculosis UGM enzyme inhibitors, primary screen, biochemical, fluorescence polarization, single point | inhibition, % at 10 µM | 0.06% of 320,000 active | purified UGM, fluorescence polarization probe displacement; in the data active = inhibition above about 10%, passing the limit was not always enough
# GDH-TPI counter: GDH-TPI coupling enzyme inhibitors, primary screen, artefact control for M. tuberculosis FBA inhibitor project, biochemical, absorbance, full deck. GDH-TPI coupled enzyme counterscreen, NADH absorbance. inhibition, % at 4.8 µM. 1.2% of 360,000 active. AID 588335, 2011; in the data active = inhibition above about 30%;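 also: 0% = DMSO wells and 100% = wells lacking the enzyme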
# Mtb betalactam: beta-lactam sensitization of Mtb H37Rv, H37Rv | AID 434955, 2010 | inhibition, % at 25 µM | M. tuberculosis H37Rv growth with meropenem, percent inhibition | 0.27% of 330,000 active; call rule not given here;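 also: growth measured after seven days incubation then overnight dye step; 0% = bacteria only wells and 100% = bacteria with antibiotic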
# Mtb FBA inh: Mtb FBA enzyme inhibitors, primary screen, biochemical, fluorescence, strain H37Rv. purified M. tuberculosis FBA, fluorescence read-out. inhibition, % at 1 µM. Fructose-bisphosphate aldolase (Mycobacterium tuberculosis (strain ATCC 25618 / H37Rv)), …. 2.3% of 360,000 active. AID 588726, 2011; in the data active = inhibition above about 27%;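 also: 0% = vehicle and 100% = reference inhibitor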
# Target sequence (P9WQA3 whole entry, looked up): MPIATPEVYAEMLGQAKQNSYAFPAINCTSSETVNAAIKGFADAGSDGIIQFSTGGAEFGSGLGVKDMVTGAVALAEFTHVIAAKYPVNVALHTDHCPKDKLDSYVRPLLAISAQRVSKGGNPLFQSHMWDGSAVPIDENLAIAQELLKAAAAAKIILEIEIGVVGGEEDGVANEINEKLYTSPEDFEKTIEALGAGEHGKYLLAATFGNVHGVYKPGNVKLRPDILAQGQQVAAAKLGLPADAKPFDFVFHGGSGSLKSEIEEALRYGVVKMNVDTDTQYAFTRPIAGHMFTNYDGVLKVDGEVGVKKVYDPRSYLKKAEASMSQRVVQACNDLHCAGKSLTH
# RecA intein inh: Mtb RecA intein splicing inhibitors, primary screen, biochemical, fluorescence, HTS; Protein RecA (Mycobacterium tuberculosis (strain ATCC 25618 / H37Rv)), P9WHJ3; cell-free RecA intein splicing; inhibition, % (test concentration not listed); 0.75% of 290,000 active; AID 2221, 2009; in the data active = inhibition above about 30%;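 also: 0% = vehicle wells and 100% = reference inhibitor control wells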
# * hit, by the source's call; i = inactive; ? = inconclusive; . = no result shown; + = active, no number.
SMILES,Rv3671c inh,UGM FP inh,GDH-TPI counter,Mtb betalactam,Mtb FBA inh,RecA intein inh
Cc1cc(C)c(C)c(S(=O)(=O)N2CCN(C(=O)CNC(=O)c3ccco3)CC2)c1C,-7,1,11,2,4,.
CC1CN(S(=O)(=O)c2cccc(C(=O)OCC(=O)N3CCCCCC3)c2)CC(C)O1 (stereo unspecified),-2,-1,0,0,-1,.
COc1ccc(C2C=C(c3ccccc3)Nc3ncnn32)cc1 (stereo unspecified),8,1,14,24,118*,-62
O=C(Nc1nccs1)c1ccc(-c2ccc(Cl)cc2)o1,-15,0,54*,99,1,-1
CCn1c(=S)sc2c(=O)[nH]c(SCC(=O)Nc3cc(OC)ccc3OC)nc21,-2,-4,34*,3,-2,-5
COc1ccc(OC)c(NC(=O)CSc2nc3scc(C)c3c(=O)[nH]2)c1,0,-1,0,-1,0,1
CCC(CC)C1C(C#N)=C(N)Oc2n[nH]c(C)c21 (stereo unspecified),1,-2,-4,7,1,-7
CC(=O)Nc1cccc(C2=CC(c3ccco3)n3ncnc3N2)c1 (stereo unspecified),1,2,.,-8,.,-292
COc1ccc(S(=O)(=O)N2CCCCC2)cc1NC(=O)CCCNC(=O)c1ccc(Cl)cc1,-4,1,2,4,3,.
Cc1ccc(S(=O)(=O)Oc2cccc(/C=N/n3cnnc3)c2)cc1,-4,1,1,-4,-1,3
CC(C)c1ccc(S(=O)(=O)N(C)C2(C)CCS(=O)(=O)C2)cc1 (stereo unspecified),2,1,1,-5,3,-3
O=C(Nc1nc2ccccc2n1CCN1CCOCC1)c1ccc(Cn2cc([N+](=O)[O-])cn2)o1,1,-1,48*,-9,3,2
Cc1ccsc1/C=N/NC(=O)c1ccccn1,1,1,39*,94,2,-4
CCOc1ccc(Br)cc1S(=O)(=O)Nc1cccc(S(=O)(=O)Nc2ccccc2C(=O)O)c1,-2,6,-1,-5,4,.
COc1cccc(CNS(=O)(=O)c2ccc3c(c2)N(C)CCO3)c1,2,-2,-9,-2,-2,-5
O=S(=O)(NC1CC(NS(=O)(=O)OCC(Cl)(Cl)Cl)C2CCCCC12)OCC(Cl)(Cl)Cl (stereo unspecified),-24,-1,5,-15,1,13
COc1ccc(Nc2nnc(SCC(=O)c3cc4ccccc4o3)s2)cc1,-34,1,37*,-6,3,-6
COc1cc(N2CCCC2)c(OC)cc1/C=C(/C#N)c1ccc(Br)cc1,0,55*,-8,-10,-1,0
CN(Cc1ccc(Cl)c(Cl)c1)C(=O)C1CC(=O)N(c2ccc3c(c2)OCCO3)C1 (stereo unspecified),.,.,-6,.,0,.
COC(CNc1nc(SC)nc2sc3c(c12)CCN(C)C3)OC,3,-1,-1,-4,22,-4
Cn1cc(/C=C(\NC(=O)c2ccccc2Cl)C(=O)NCCCN2CCOCC2)c2ccccc21,-6,1,34*,-4,0,1
CC1CN(C(=O)c2cc3c(=O)n4ccccc4nc3n2C)CC(C)O1 (stereo unspecified),-8,-2,26,4,+,-235
CCCCC(=O)Nc1nc(-c2ccc(S(=O)(=O)N3CCOCC3)cc2)cs1,-12,-1,-1,-14,36*,1
Cc1ccc(C(=O)N/N=C\c2ccc(-c3ccc(Cl)c(Cl)c3)o2)cn1,-26,-1,63*,92,4,1
CN(C)S(=O)(=O)NCC1CCCN(Cc2cc3ccccc3s2)C1 (stereo unspecified),-3,2,-2,-1,3,0
SMILES,Rv3671c inh,UGM FP inh,GDH-TPI counter,Mtb betalactam,Mtb FBA inh,RecA intein inh
CN1C=C/C(=C\c2cc[n+](C)c3ccccc23)c2ccccc21,.,.,1,.,0,71*
CS/C(=C\[N+](=O)[O-])Nc1ccc(Cl)cc1,-7,0,12,82,3,42*
COc1cc(OC)cc(-c2c(C#Cc3ccsc3)c3cc(-c4ccc5c(c4)OCO5)ccc3n2C)c1,-2,0,39*,-1,11,.
O=[N+]([O-])c1ccc(/C=N/NC2=NS(=O)(=O)c3ccccc32)cc1,8,0,14,2,-4,.
NS(=O)(=O)c1ccc(NC(=S)NC(=O)/C=C/c2ccco2)cc1,-3,0,20,4,1,0
O=C1c2ccccc2-c2c1nc1c([n+]2[O-])CCCC1,-2,2,-6,-2,-1,37*
O=C(c1ccc(CS(=O)(=O)Cc2ccccc2)cc1)N1CCCCC1,4,-1,-5,2,5,-5
COc1ccc(N2C(=O)CSC23C(=O)N2c4c(cccc43)C(C)=CC2(C)C)cc1 (stereo unspecified),-9,-1,10,1,2,33*
CS(=O)(=O)Nc1ccc(C(=O)Nc2ccc(S(=O)(=O)Nc3nccs3)cc2)cc1,-7,0,10,3,-1,-3
COc1cccc(/C=C/C(=O)NCc2ccc(S(N)(=O)=O)cc2)c1,14,-5,-4,-4,28*,1
O=c1oc2ccccc2cc1-c1nc2ccccc2o1,8,2,60*,79,+,-73
CCOC(=O)C(=CNc1cc(C)ccc1C)C(=O)OCC,-1,0,34*,24,-2,7
C=CCn1c(N)c(C(=O)OC(C)(C)C)c2nc3ccccc3nc21,.,.,22,.,+,-133
Cc1ccc(N(C)S(=O)(=O)c2c(C)noc2/C=C/N(C)C)cc1,-16,4,34*,-10,4,-2
Cc1noc(C)c1-c1ccc(C(=O)Nc2cccc(C(F)(F)F)c2)c2occc12,.,.,11,.,-2,.
CC(C)N1CCc2c(sc(N)c2C#N)C1,-15,3,32*,-6,22,-52
O=C(c1cc(COc2ccc3c(c2)CCCC3)on1)N1CCCC1,3,0,-5,?,1,.
Cc1c(O)c(=O)c2ccccc2n1C,7,1,25,-12,150*,-9
Cc1ccc(C(=O)N/N=C\c2ccc(-c3ccc(Cl)cc3)o2)cn1,4,4,31*,99,2,3
COc1ccc2nc(NC(=O)c3ccc(NS(=O)(=O)c4cccs4)cc3)sc2c1,-95,1,40*,40,21,3
CSc1nnc(-c2ccccc2SC)o1,1,-1,11,-3,5,7
COc1cc(/C=C/C(=O)OCC(=O)NC2CCCCCCC2)ccc1O,-3,0,33*,65,6,.
